Test results: PubChem BioAssay (NCATS)
Results filed as inconclusive are left out. Entries that show only a call come without a potency. Active and inactive are the calls of the source. The call rests on the fitted dose curve; in most records, active means well fitted inhibition curve with a large enough effect; inconclusive means small, poorly fitted or top-dose-only effect; inactive means no such curve, though single readings can be large or run the other way. Positions of bridges follow the written chain, without caps; N, C: chain ends. Non-standard residues stand in square brackets, D forms with d. Residues, ends and D or L forms follow the SMILES beside them. ξ: configuration not given here. *: point of attachment. Octanoyl(6-Me) = CCC(C)CCCCC(=O)*; ξThr(3R) = C[C@@H](O)C(N)C(=O)O; dDab = NCC[C@@H](N)C(=O)O; Dab = NCC[C@H](N)C(=O)O

assay: BET inhibitor-based combinations targeting novel dependencies in MECOM-rearranged (r) AML: OCI-AML3 cell line (AID 2202232); settings: CellTiter-Glo luminescence, 48 h; Potency: OCI-AML3 viability; series mostly up to 46 µM; further: nearly all actives have a fitted effect of over 35% in size
Excerpt: Ecotropic viral insertion site 1 (EVI1) is located on chromosome 3q26.2 as part of the MECOM (MDS and EVI1 complex) locus. Under normal hematopoiesis, EVI1 is a regulator of hematopoietic stem cell maintenance and self-renewal and EVI1 levels decrease as the cells differentiate. In approximately 5-10% of de novo acute myeloid leukemia (AML) EVI1 is aberrantly expressed, including Chromosomal inv(3)(q21;q26.2) or t(3;3)(q21;q26.2) alterations (MECOM-r) that account for about 50% of AML with EVI1 overexpression 31. AMLs with high levels of EVI1 have a poor prognosis and an overall survival time averaging between 10-14 months. EVI1 overexpression confers resistance in leukemia cells, highlighting the need to develop new targeted therapies for EVI1 overexpressing AMLs.
Here, we performed an unbiased chemical drug screening by evaluating the single agent activity of a collection of 2,480 oncology-focused, approved and investigational drugs (NCATS Mechanism Interrogation Plates, MIPE v5.0) against a panel of seven AML cell lines. These included four MECOM-r cell-lines (AML-191, AML-194, UCSD-AML1 and HNT-34) and three non-MECOM-r AMLs (MV4-11, OCI-AML3 and SET-2). Exploiting the mechanistic redundancy built in the library, we identified target-level sensitivities in MECOM-r AML cells and relative activity as compared to other AML subtypes.
A collection of 2480 mechanistically annotated dugs (MIPE v5.0) was used to screen four 3q26.2 rearranged AML cell lines and three non-3q26.2 rearranged AML cell lines. This library purposely exploits redundancy by including multiple inhibitors of key onco-targets, while simultaneously encompassing mechanistic diversity, targeting more than 800 distinct mechanisms of action. Briefly, cells were seeded in 5 uL of growth media using a Multidrop Combi dispenser into 1536 well white polystyrene tissue culture treated plates (Corning) at a density of 500cells/well. For each cell-line, for each of the 2480 drugs in MIPE v5.0 library, an 11-point dose curve was generated via a 1536 pin-tool. Plates were incubated for 48 hr at standard incubator conditions, covered by a stainless steel gasketed lid to prevent evaporation. Cell viability was determined by luminescence based, Cell Titer Glo assay (Promega). In detail, 3 uL of Cell Titer Glo were added to each well and plates were incubated at room temperature for 15 min with a stainless-steel lid in place. Luminescence readings were taken using a Viewlux (PerkinElmer) with a 2 s exposure time per plate. Compound dose-response curves were normalized to DMSO and empty well controls on each plate. Quantitative drug activity data from dose-response curves was determined utilizing area Under the Curve (AUC) and Z-transformed AUC (Z-AUC, a mean-centering transformation applied to each individual cell-line screened).
Potency means the concentration at half of the fitted maximal effect.

Row | SMILES | Potency
1 | Cc1cc(OCCCS(C)(=O)=O)cc(C)c1-c1cccc(COc2ccc3c(c2)OC[C@H]3CC(=O)O)c1 | inactive
2 | Nc1nc2[nH]cc(CCc3ccc(C(=O)N[C@@H](CCC(=O)O)C(=O)O)cc3)c2c(=O)[nH]1 | 662 nM (active)
3 | Cc1ccc(C(=O)Nc2cccc(C(F)(F)F)c2)cc1-c1ccc2nc(NCCN3CCOCC3)ncc2c1 | 525 nM (active)
4 | Nc1ccc(/C=C/C(=O)NCc2cc3cc(-c4ccc(C(=O)N5CCC(F)(F)CC5)cc4)cc(-c4ccc(F)cc4)c3o2)cn1 | 525 nM (active)
5 | CC1(C)CCC2=C(O1)c1ccccc1C(=O)C2=O | 18600 nM (active)
6 | CC(C)OC(=O)C(C(=O)OC(C)C)=C1SC=CS1 | inactive
7 | c1coc(CNc2ncnc3nc[nH]c23)c1 | inactive
8 | CC(=O)Nc1ccc([C@H](C)C(=O)Nc2ncc(C(C)C)s2)cc1 | 7420 nM (active)
9 | COc1cccc(OC)c1-c1cc(C(=O)NC2(C(=O)O)C3CC4CC(C3)CC2C4)nn1-c1ccnc2cc(Cl)ccc12 (stereo not given) | inactive
10 | CCOC(=O)C1=C(O)C(=O)N(Cc2ccccc2)C1 | inactive
11 | O=C(/C=C/C#Cc1cccc(NS(=O)(=O)c2ccccc2)c1)NO | 574 nM (active)
12 | CC(C)n1cnc2c(NCCc3ccc(O)cc3)nc(-c3csc4ccccc34)nc21 | 20900 nM (active)
13 | Cc1cnc(Nc2ccc(OCCN3CCCC3)cc2)nc1Nc1cccc(S(=O)(=O)NC(C)(C)C)c1 | 2630 nM (active)
14 | NC(=O)c1ccc2[nH]ccc2c1 | inactive
15 | Cc1ccc(S(=O)(=O)N[C@@H](Cc2ccccc2)C(=O)CCl)cc1 | 16600 nM (active)
16 | COc1cc2c(cc1OC)[C@@H]1C(=O)c3ccc4c(c3O[C@@H]1CO2)C=CC(C)(C)O4 | 525 nM (active)
17 | CC(C(=O)O)c1ccc2c(c1)CC(=O)c1ccccc1S2 (stereo not given) | inactive
18 | O=c1cc(CN2CCOCC2)occ1OCCCCCSc1ccnc2cc(C(F)(F)F)ccc12 | inactive
19 | Clc1ccccc1CN1CCc2sccc2C1 | inactive
20 | O=C(O)[C@H](O)[C@@H](O)[C@H](O[C@@H]1O[C@H](CO)[C@H](O)[C@H](O)[C@H]1O)[C@H](O)CO | inactive

Row | SMILES | Potency
21 | COc1ccc([C@@H]2Sc3ccccc3N(CCN(C)C)C(=O)[C@@H]2OC(C)=O)cc1 | inactive
22 | C[C@@H]1C(=O)O[C@H]2CC34[C@H]5C[C@@H](C(C)(C)C)C36[C@H](OC(=O)[C@@H]6O)O[C@@]4(C(=O)O5)[C@]21O (stereo not given in full) | inactive
23 | CC(C)c1noc(N2CCC(COc3ccc(-c4ccc(S(C)(=O)=O)cc4)nc3)CC2)n1 | 4680 nM (active)
24 | COc1c(C)c2c(c(O)c1C/C=C(\C)CCC(=O)OCCN1CCOCC1)C(=O)OC2 | 1320 nM (active)
25 | Nc1ncnc2c1ncn2[C@@H]1O[C@H](CO)C[C@H]1O | inactive
26 | CNC(=O)c1c(-c2ccc(F)cc2)oc2cc(N(CCO)S(C)(=O)=O)c(C3CC3)cc12 | inactive
27 | CCCc1nc2c(C)cc(-c3nc4ccccc4n3C)cc2n1Cc1ccc(-c2ccccc2C(=O)O)cc1 | inactive
28 | CNC(=O)c1cccc2cc(Oc3ccnc4cc(OCC5(N)CC5)c(OC)cc34)ccc12 | 23500 nM (active)
29 | NC(=O)c1cccc(N)c1 | inactive
30 | COc1ccc2cc3[n+](cc2c1OC)CCc1cc2c(cc1-3)OCO2 | 4170 nM (active)
31 | CCC(C)CCCCC(=O)N[C@@H](CCN)C(=O)NC(C(=O)N[C@H](CCN)C(=O)N[C@@H]1CCNC(=O)C([C@@H](C)O)NC(=O)[C@@H](CCN)NC(=O)[C@@H](CCN)NC(=O)[C@@H](CC(C)C)NC(=O)[C@H](Cc2ccccc2)NC(=O)[C@H](CCN)NC1=O)[C@@H](C)O (stereo partly drawn) ({Octanoyl(6-Me)}-[Dab][ξThr(3R)][dDab][dDab][Dab]F[dL][dDab][dDab][ξThr(3R)]; lactam 4-C) | inactive
32 | O=C(NC1CCOCC1)c1ccc(-c2cc(-c3cn[nH]c3-c3ccccn3)ccn2)cc1 | inactive
33 | c1ccc(-c2ccc(CNc3nc(-c4ccccn4)nnc3-c3ccccc3)cc2)cc1 | 1320 nM (active)
34 | O=C(NCCS(=O)(=O)c1ccc(C(F)(F)F)cn1)c1ccc(Cl)cc1 | inactive
35 | Cc1cc(C(C)(C)C)c(O)c(C)c1CC1=NCCN1 | inactive
36 | CC[C@]1(O)CC2CN(CCc3c([nH]c4ccccc34)[C@@](C(=O)OC)(c3cc4c(cc3OC)N(C)[C@H]3[C@@](O)(C(=O)OC)[C@H](OC(C)=O)[C@]5(CC)C=CCN6CC[C@]43[C@@H]65)C2)C1 (stereo not given in full) | 296 nM (active)
37 | O=C1C[C@@H](c2ccc(O)cc2)Oc2cc(O)cc(O)c21 | inactive
38 | Nc1cccc(S(=O)(=O)N2CCCN(S(=O)(=O)c3ccc4c(c3)OCCO4)CC2)c1 | inactive
39 | Cc1ccc(C(C)(O)c2nc3ccccc3s2)c(C)c1 (stereo not given) | inactive
40 | C[N+]1(C)[C@@H]2CC(OC(=O)[C@H](CO)c3ccccc3)C[C@H]1[C@@H]1O[C@@H]12 (stereo not given in full) | inactive
